Bioassay records (PubChem BioAssay)
An excerpt weighted towards active compounds, which were near 2.5% of everything screened.
697 NFkB inh – inhibitors of the PMA/ionomycin-induced NF-kB reporter in 697 B cells. 697 B-cell NF-kB luciferase reporter, 16 h. inhibition, % at 4 µM. actives 0.33% (n = 330,000); in the data active = inhibition above about 35%
KLF5 inhibitor – inhibitors of KLF5 expression; inhibition, % at 5 µM; DLD-1 KLF5 promoter-luciferase reporter, luminescence; actives 0.23% (n = 290,000);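 active = inhibition above a per-plate limit of that plate's mean compound inhibition plus 3 SD, cut at about 60% in these data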;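 also: higher means less KLF5 promoter-driven luciferase light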
Jurkat NFkB inh – inhibitors of the PMA/ionomycin-induced NF-kB reporter in Jurkat cells; PMA/ionomycin-induced NF-kB luciferase reporter, luminescence; inhibition, % at 4 µM; actives 0.53% (n = 330,000); AID 435003; in the data active = inhibition above about 50%
TMEM16A act – activators or potentiators of mouse TMEM16A chloride channel; HEK293 TMEM16A/YFP-H148Q/I152L, iodide quench fluorescence; stronger effect = lower value; B-score at 10 µM; actives 0.3% (n = 340,000);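 active = fluorescence-ratio B-score plate-corrected deviation score at least 3 library SD below zero, with starting fluorescence score within 5 deviations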;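 also: channel opened by trigger with iodide after compound preincubation; score built on the fluorescence ratio of max minus min over baseline; more negative score means more quench and so TMEM16A activation or potentiation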
Target sequence (Q8BHY3 whole entry, looked up): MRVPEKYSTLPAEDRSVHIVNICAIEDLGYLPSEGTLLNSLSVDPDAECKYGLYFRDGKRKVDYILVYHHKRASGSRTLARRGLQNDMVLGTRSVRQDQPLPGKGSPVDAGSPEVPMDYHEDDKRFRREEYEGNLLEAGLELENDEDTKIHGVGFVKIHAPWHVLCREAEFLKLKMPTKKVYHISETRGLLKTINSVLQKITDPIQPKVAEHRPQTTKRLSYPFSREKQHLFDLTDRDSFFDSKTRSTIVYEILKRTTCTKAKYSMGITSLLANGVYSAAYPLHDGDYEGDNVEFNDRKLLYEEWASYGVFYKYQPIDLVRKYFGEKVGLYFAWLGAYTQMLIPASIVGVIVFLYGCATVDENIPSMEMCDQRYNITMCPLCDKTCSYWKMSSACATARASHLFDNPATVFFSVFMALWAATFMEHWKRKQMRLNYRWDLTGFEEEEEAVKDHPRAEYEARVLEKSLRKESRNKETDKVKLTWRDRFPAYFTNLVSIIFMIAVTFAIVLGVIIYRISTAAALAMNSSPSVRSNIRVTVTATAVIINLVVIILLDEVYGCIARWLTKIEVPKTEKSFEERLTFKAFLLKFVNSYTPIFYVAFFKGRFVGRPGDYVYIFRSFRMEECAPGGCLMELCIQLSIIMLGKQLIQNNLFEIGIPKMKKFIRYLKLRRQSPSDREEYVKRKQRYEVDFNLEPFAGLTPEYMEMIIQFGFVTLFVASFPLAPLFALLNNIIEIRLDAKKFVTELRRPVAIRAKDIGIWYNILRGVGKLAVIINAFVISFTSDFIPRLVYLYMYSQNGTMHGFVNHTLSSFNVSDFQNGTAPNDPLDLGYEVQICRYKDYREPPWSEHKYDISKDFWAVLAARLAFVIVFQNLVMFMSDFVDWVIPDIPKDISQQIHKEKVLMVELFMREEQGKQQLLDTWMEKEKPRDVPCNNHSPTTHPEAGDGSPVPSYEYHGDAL
aSyn UTR inh – 5' untranslated region of α-synuclein, MLPCN primary screen; alpha-synuclein 5'UTR reporter, inhibitor activity; AID 1813; inhibition, % (tested at 7.5 µM); actives 0.82% (n = 300,000); in the data active = inhibition above about 60%;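 also: H4 neuroglioblastoma cells stably carrying SNCA 5'UTR luciferase fusion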
ANO1 block – mouse TMEM16A channel inhibition, primary screen; Q8BHY3; HEK293 TMEM16A/YFP iodide influx fluorescence, ionomycin; normalized B-score (activity score, 25-100; higher = stronger inhibition) at 10 µM; actives 1.2% (n = 310,000);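 active = ratio plate-corrected score three or more library SD toward inhibition, starting fluorescence score within five deviations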;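 also: score derived from kinetic fluorescence span divided by baseline fluorescence per well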
TMEM16A reconf – reconfirmed blocker of mouse TMEM16A calcium-activated chloride channel | shares compounds with ANO1 block | HEK293 TMEM16A/YFP-H148Q, iodide quench fluorescence; ionomycin added to raise cell calcium | inhibition, % at 10 µM | actives 39% (n = 2,300) | AID 652189;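 active = mean duplicate percent inhibition, scaled so buffer wells are 0 and the reference blocker 100, over three buffer SD above buffer mean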
HEK293 Ca mobil – calcium mobilization counter-screen hit for TMEM16A inhibitor series; calcium response (% of ionomycin), % at 10 µM; TMEM16A/YFP HEK293, Fluo4 calcium mobilization; actives 2% (n = 2,300); shares compounds with ANO1 block; AID 652231;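 active = duplicate-averaged calcium signal over 20% of the ionomycin maximum, relative to buffer baseline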;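 also: each well's signal is peak minus trough fluorescence divided by its pre-addition baseline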
YFP-HEK293 quench – acts in parental YFP-HEK293 cells lacking TMEM16A, counter-screen. iodide YFP quench, ionomycin. AID 652233. YFP ratio F(max-min)/F0 at 10 µM. 2,300 tested, under 10 active. shares compounds with ANO1 block;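 active = yellow fluorescent protein signal ratio exceeding the buffer control mean by over 5 SD of those controls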;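 also: ratio is mean of duplicate wells from kinetic YFP trace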
ClC-1 rat inh – selectivity of TMEM16A inhibitors: inhibition of rat ClC-1 chloride channel; shares compounds with ANO1 block; CHO ClC-1-YFP, iodide influx fluorescence quench; iodide control reads 0, buffer control 100; ratio percent, % at 10 µM; 2,300 tested, under 10 active; AID 652236;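 active = duplicate-mean ratio percent above the mean of iodide-only control wells, which defines zero, plus 5 of their SD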;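 also: higher percent means stronger block of ClC-1 iodide influx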
Each line names hits and unclear results; the compound was inactive in the other large screens (follow-up assays come after a bar, where shown).

Cc1cc(C(=O)Nc2ccncc2)c2ccccc2n1	none
CCC(NC(=O)c1ccc2nc(Cc3ccc(OC)cc3)oc2c1)c1ccncc1 (configuration not stated)	none
CC(=NN1CC(=O)NC1=O)c1ccc([N+](=O)[O-])o1	none (no result: 697 NFkB inh, KLF5 inhibitor, Jurkat NFkB inh, aSyn UTR inh, ANO1 block)
CCOC(=O)c1sc(NC(=O)c2cc(-c3ccc(C)cc3)nc3ccccc23)c(C#N)c1C	none
C=CCn1c(=S)[nH]c2cc(C(=O)Nc3ccc(F)cc3)ccc2c1=O	none
Cc1ccccc1S(=O)(=O)N1[C@@H](c2ccc(F)cc2)C(C(=O)O)=CC[C@H]1c1ccc(Cl)cc1	ANO1 block 100 (no result: KLF5 inhibitor, aSyn UTR inh) | TMEM16A reconf 28% | HEK293 Ca mobil inactive | YFP-HEK293 quench inactive | ClC-1 rat inh inactive
O=S(=O)(NCC(c1ccco1)N1CCc2ccccc2C1)c1ccc(F)cc1 (configuration not stated)	ANO1 block 25 (no result: KLF5 inhibitor) | TMEM16A reconf 36% | HEK293 Ca mobil inactive | YFP-HEK293 quench inactive | ClC-1 rat inh inactive
CCC1(C)Cc2c(sc3nc(NC)n(C)c(=O)c23)CO1 (configuration not stated)	ANO1 block 25 | TMEM16A reconf inactive | HEK293 Ca mobil inactive | YFP-HEK293 quench inactive | ClC-1 rat inh inactive
CC1=CC(C)(C)N2C(=O)C3(SCC(=O)N3c3ccc(F)cc3)c3cc(C)cc1c32 (configuration not stated)	ANO1 block 100 | TMEM16A reconf 20% | HEK293 Ca mobil inactive | YFP-HEK293 quench inactive | ClC-1 rat inh inactive
CC1CCN(C(=O)c2[nH]cnc2C(=O)Nc2ccc(Cl)cc2)CC1	none (no result: KLF5 inhibitor, aSyn UTR inh, ANO1 block)
Cc1cc(Br)c(NC(=O)c2c(-c3c(Cl)cccc3Cl)noc2C)c(Br)c1	none
CCOC(=O)N1CCC(NC(=O)c2ccc(CS(=O)c3cccc(Cl)c3)o2)CC1 (configuration not stated)	none
CCOc1ccc(CN(C)C(=O)[C@H](Cc2ccccc2)NC(=O)OCc2ccccc2)cc1OC	ANO1 block 25 | TMEM16A reconf inactive | HEK293 Ca mobil inactive | YFP-HEK293 quench inactive | ClC-1 rat inh inactive
O=C(O)C1=CC[C@@H](c2ccc(Cl)cc2)N(S(=O)(=O)c2ccc(Cl)cc2)[C@H]1c1ccc(F)cc1	ANO1 block 100 (no result: KLF5 inhibitor, aSyn UTR inh) | TMEM16A reconf inactive | HEK293 Ca mobil inactive | YFP-HEK293 quench inactive | ClC-1 rat inh inactive
N#C/C(=C\c1ccc(N2CCOCC2)o1)C(=O)NC1CCCCC1	none | TMEM16A reconf inactive | HEK293 Ca mobil inactive | YFP-HEK293 quench inactive | ClC-1 rat inh inactive
c1ccc(-c2nc(CSc3nnc(-c4cccs4)o3)cs2)cc1	ANO1 block 100 | TMEM16A reconf inactive | HEK293 Ca mobil inactive | YFP-HEK293 quench inactive | ClC-1 rat inh inactive
COc1ccc(S(=O)(=O)N2CCCCCC2)cc1C(=O)N(C)Cc1ccc(F)cc1	none (no result: KLF5 inhibitor)
CCCCSc1oc(-c2ccco2)nc1S(=O)(=O)c1ccccc1	ANO1 block 25 | TMEM16A reconf inactive | HEK293 Ca mobil inactive | YFP-HEK293 quench inactive | ClC-1 rat inh inactive
O=C(CN1CCC(C(=O)c2ccc(F)cc2)CC1)Nc1ccc(F)cc1	ANO1 block 100 | TMEM16A reconf inactive | HEK293 Ca mobil inactive | YFP-HEK293 quench inactive | ClC-1 rat inh inactive
O=C(CSc1ccc2nnc(-c3ccccc3)n2n1)NCc1ccco1	ANO1 block 100 | TMEM16A reconf inactive | HEK293 Ca mobil inactive | YFP-HEK293 quench inactive | ClC-1 rat inh inactive
CC(=O)c1cccc(NS(=O)(=O)c2ccc(N/C=C\C(=O)c3ccc(F)cc3)cc2)c1	ANO1 block 100 | TMEM16A reconf 32% | HEK293 Ca mobil inactive | YFP-HEK293 quench inactive | ClC-1 rat inh inactive
Cc1nc(SCc2ccc(Cl)c(Cl)c2)ncc1C(=O)O	ANO1 block 25 | TMEM16A reconf 22% | HEK293 Ca mobil inactive | YFP-HEK293 quench inactive | ClC-1 rat inh inactive
O=C(Nc1nnc(C2CC2)s1)c1ccc(Cl)c(S(=O)(=O)N2CCc3ccccc3C2)c1	ANO1 block 100 | TMEM16A reconf 26% | HEK293 Ca mobil inactive | YFP-HEK293 quench inactive | ClC-1 rat inh inactive
Cc1ccc(-c2cnc(C3CC3)o2)cc1S(=O)(=O)Nc1ccccc1	none
O=C(CCC(=O)Nc1ccccc1Cl)NNC(=O)C1CCCCC1	none (no result: KLF5 inhibitor, aSyn UTR inh, ANO1 block)
O=C(CSc1ncc(-c2ccccc2)n1-c1ccccc1)NCc1ccco1	ANO1 block 25 | TMEM16A reconf inactive | HEK293 Ca mobil inactive | YFP-HEK293 quench inactive | ClC-1 rat inh inactive
CC(C)OC(=O)C1C2C=CC3(CN(Cc4cccs4)C(=O)C13)O2 (configuration not stated)	ANO1 block 100 | TMEM16A reconf inactive | HEK293 Ca mobil inactive | YFP-HEK293 quench inactive | ClC-1 rat inh inactive
O=C(O)CCNS(=O)(=O)c1ccc2ccccc2c1	ANO1 block 100 | TMEM16A reconf inactive | HEK293 Ca mobil inactive | YFP-HEK293 quench inactive | ClC-1 rat inh inactive
Cc1ccc(-c2noc(CCCC(=O)NC3CCCC3)n2)cc1	ANO1 block 25 | TMEM16A reconf inactive | HEK293 Ca mobil inactive | YFP-HEK293 quench inactive | ClC-1 rat inh inactive
N#CC1(NC(=O)Cn2ncc(Cl)c(Cl)c2=O)CCCCC1	none (no result: KLF5 inhibitor)
Cc1cc(C)c2cc3c(N)c(C(=O)Nc4c(C)[nH]c(=O)[nH]c4=O)sc3nc2c1	none | TMEM16A reconf inactive | HEK293 Ca mobil 28.5% | YFP-HEK293 quench inactive | ClC-1 rat inh inactive
CC1(C)c2cc(O)ccc2OC1N1CCOCC1 (configuration not stated)	ANO1 block 25 | TMEM16A reconf inactive | HEK293 Ca mobil inactive | YFP-HEK293 quench inactive | ClC-1 rat inh inactive
O=C(COc1ccc2cc(Br)ccc2c1)N1CCOCC1	none (no result: KLF5 inhibitor, aSyn UTR inh, ANO1 block)
Cc1cc(C(=O)NCC(=O)OCC(=O)Nc2ccc(OC(F)F)cc2)ccc1[N+](=O)[O-]	ANO1 block 25 | TMEM16A reconf inactive | HEK293 Ca mobil inactive | YFP-HEK293 quench inactive | ClC-1 rat inh inactive
Cn1c(CNc2nc3ccccc3n2CCN2CCCCC2)nc2ccccc21	ANO1 block 25 | TMEM16A reconf inactive | HEK293 Ca mobil inactive | YFP-HEK293 quench inactive | ClC-1 rat inh inactive
COn1c2c(c3c4nonc4ccc31)CCCC2	none
CC(C)c1ccc(C(=O)CN2C(=O)NC3(CCc4ccccc43)C2=O)cc1 (configuration not stated)	none (no result: KLF5 inhibitor, aSyn UTR inh, ANO1 block)
CCCCOc1cccc(-c2cc(C(=O)NNC(=S)NCC)c3ccccc3n2)c1	ANO1 block 25 | TMEM16A reconf 24% | HEK293 Ca mobil inactive | YFP-HEK293 quench inactive | ClC-1 rat inh inactive
Cc1cc(C)n(-c2nc3sc4c(c3c3nnc(SC(C)C)n23)CC(C)(C)OC4)n1	ANO1 block 100 (no result: aSyn UTR inh) | TMEM16A reconf inactive | HEK293 Ca mobil inactive | YFP-HEK293 quench inactive | ClC-1 rat inh inactive
